Bioassay records from PubChem BioAssay.
Tg IFNy HTS – inhibitors of Toxoplasma gondii growth with IFN-gamma; Toxoplasma gondii growth in IFN-gamma-treated host cells; stronger effect = lower value; activity change, negative = inhibition, % (test concentration not listed); actives 3.8% (n = 69,000); in the data active = activity change below about -70%, passing the limit was not always enough;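 also: host cells are HeLa cells infected with Toxoplasma gondii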
* hit, by the source's call; i = inactive; ! = not confirmed by another sample. The sample as a whole holds a higher share of hits than the screen did.

SMILES | Tg IFNy HTS
OC1(C(F)(F)F)CC(c2ccncc2)=NN1 (centres undefined) | -14.8
COc1cccc(CNc2nc(-c3nnc(-c4ccc(C)cc4)o3)nc3ccccc23)c1 | -11.0
O=C1N(Cc2ccccn2)C(=O)C2(CCN(Cc3ccsc3)CC2)N1Cc1ccccc1 | 22.9
O=C(c1ccc(F)cc1)c1cn(CC(=O)N2CCOCC2)c2c(Cl)nccc12 | -1.5
O=c1c2c3c(sc2ncn1Cc1ccccc1Cn1cccn1)CNCC3 | -28.3
CC(c1cccc(-c2cc(N3CCOCC3)nc(N)n2)c1)N1CCCC1 (centres undefined) | 6.8
CCS(=O)(=O)N1CCC2(CC1)OC(=O)C(C)=C2C(=O)Nc1cc(Cl)c(OC)cc1OC | 72.3
CC(=O)c1c[nH]c2ccc(C)cc2c1=O | 12.5
O=C(Cn1ccnc1-c1ccccc1)Nc1cccc(N2CCCC2)c1 | -40.6
O=C(O)CCSc1nc2ccccc2s1 | -26.6
FC(F)(F)c1cc(NC(=S)Sc2ccc(Cl)cc2)cc(C(F)(F)F)c1 | -22.2
COc1ccc2c(c1)C(NC(=O)c1cc(=O)n(C)c(=O)n1C)CC(C)(C)O2 (centres undefined) | 79.6
COCCn1nnnc1C(C(C)C)N1CCC(Cc2ccccc2)CC1 (centres undefined) | -2.4
C=CCN(CC#Cc1ccccc1)Cc1ccccn1 | 0.2
CCOc1ccc(-c2nc(CN(C)S(=O)(=O)c3ccc(C)c(C)c3)c(C)o2)cc1 | -102.3*
Cc1cc(C)nc(C2CCN(C(=O)c3ccc(=O)n(C)c3)C2)n1 (centres undefined) | 19.3
COc1ccc(OC)c(-n2c(/C=C/c3ccc4c(c3)OCO4)nc3ccccc3c2=O)c1 | 19.1
CCn1c(-c2cc(NC(=O)c3cccnc3)n[nH]2)cc2c(OC)cccc21 | -47.9
Cn1cc(CN(Cc2ccc(Cl)cc2F)C2CC2)cn1 | 0.7
CCOCC1CN(C(=O)/C=C/c2cccs2)Cc2c1cnn2CC (centres undefined) | -13.9
COCCN1CCC2OCCCC2(COCC2CC2)C1 (centres undefined) | -14.6
CC1(C)C2CC[C@]3(C)[C@H](C(=O)C=C4[C@@H]5C[C@@](C)(C(=O)O)CC[C@]5(C)CC[C@]43C)[C@@]2(C)CC[C@@H]1OC(=O)CCC(=O)O (some centres undefined) | 18.3
Cc1ncccc1OC1(C(=O)NCCc2ccccn2)CCNCC1 | 8.3
O=c1ccc2cc(S(=O)(=O)NC3CCN(Cc4ccccc4)CC3)ccc2[nH]1 | -26.3
COc1ccccc1C(=O)NCCc1sc(-c2cccc(F)c2)nc1C | 52.4
SMILES | Tg IFNy HTS
Cc1cc(F)cc(-c2c(-c3ccccc3)ncn2CCOCCO)c1 | -11.4
COc1ccc(-c2nc3c(s2)CN(S(=O)(=O)Cc2ccccc2)CC3)cc1OC | -35.0
CNC(=O)NCC1CCC2(CCN(c3nncs3)CC2)CO1 (centres undefined) | 11.0
Fc1ccc(CSc2nnnn2-c2ccc3c(c2)OCO3)c(Cl)c1 | -72.4*
O=C(CCC1N=C2c3ccccc3N=C(SCc3ccccc3F)N2C1=O)NCc1ccc2c(c1)OCO2 (centres undefined) | -5.2
CC(C)CCN1c2nc(Nc3cc(F)c(O)c(F)c3)ncc2N(C)C(=O)C1C (centres undefined) | -83.6*
CCOc1ccc(CC(=O)NCCc2sc(-c3ccc(F)cc3)nc2C)cc1 | -93.2*
Cc1cc(C(=O)Nc2cccc(Cl)c2N2CCOCC2)nc(N2CCOCC2)n1 | -19.6
CCN(CC)[C@@H]1CCO[C@]2(CCN(C(=O)Cc3ccc(F)cc3)C2)C1 | -8.8
Clc1cccc(Cl)c1Cn1ccnc1 | 1.3
CC(C)NC(=O)N1CCN(c2ccc3ccc(C(=O)CCN4CCOCC4)cn23)CC1 | -15.0
Nc1cc(N)nc(SCc2ccccc2)n1 | 172.2
COC(=O)Cn1cc(CN2CCN3CCNC(=O)C3C2)c2ccccc21 (centres undefined) | -16.7
Cc1ccc(S(=O)(=O)Nc2ccc3c(c2)C(=O)N([C@@H](C)CO)C[C@H](C)[C@H](CN(C)S(=O)(=O)c2cccs2)OCCCC[C@@H](C)O3)cc1 | -99.4*
CCc1ccc(CNC(=O)c2nc(Nc3ccc(C)cc3)c3ccccc3n2)cc1 | -54.6
O=c1cc(-c2ccccc2)oc2c(O)c(O)ccc12 | -91.5*
CC1=NN(C2CCS(=O)(=O)C2)C(=O)C1(Sc1ccccc1)Sc1ccccc1 (centres undefined) | -93.0*
CSc1nccc(-c2ccc(O)cc2)n1 | -77.6*
CC(C)(C)OC(=O)N1CCCC1C1CCc2ccccc2C1=O (centres undefined) | 5.4
CC(C)Oc1ccccc1-c1cccc(CN2CCOCC2)c1 | -2.8
c1cc(C2CCCN(Cc3cn[nH]c3C3CCCCC3)C2)[nH]n1 (centres undefined) | -43.3
Cc1ccc(NC(=O)CN2C(=O)CCc3cc(S(=O)(=O)N4CCCCC4C)ccc32)cc1C (centres undefined) | -83.5*
Cc1ccc(CNc2nc(-c3nnc(-c4cccc(C)c4)o3)nc3ccccc23)cc1 | -68.2
O=C(NCC1COc2ccccc2O1)Nc1csc2ccccc12 (centres undefined) | -90.2*
CC(Oc1cccc(F)c1)C(=O)NC(c1ccncc1)c1cccs1 (centres undefined) | -9.2
SMILES | Tg IFNy HTS
Cc1cc(CN(C)Cc2ccc(OCC(=O)N3CCCC3)cc2)n[nH]1 | -10.7
CCOc1ccc2oc(=O)cc(CN3CCN(Cc4nc(-c5ccccc5OC)oc4C)CC3)c2c1 | -9.3
CC1CCN(CC(C)(C)NC(=O)c2cc(-c3ccncc3)c3cnccc3n2)CC1 | -14.0
CCCCCCCCCCCCCCCCn1cc[n+](Cc2ccccc2)c1C | -79.0*
CCCn1cnnc1CN(C)C(=O)c1nc2c(s1)CCCC2 | -28.3
Cc1cc(C)n(C2=NCCN2S(=O)(=O)c2cc(C(F)(F)F)cc(C(F)(F)F)c2)n1 | -89.8*
CCOC(=O)N1CCC(NCCOc2ccccc2F)CC1 | -0.5
CN1CCC2(CC1)CN(Cc1ccco1)Cc1ccccc12 | 1.6
COCCC(=O)N1Cc2nccn2CC(COCc2cccnc2)C1 (centres undefined) | -1.7
CON(C)Cc1csc(NC(=O)n2ccnc2)n1 | 3.1
CCOc1ccccc1C(=O)NCCc1sc(-c2ccc(Cl)cc2)nc1C | -106.0*
Cc1ccc(CN2CCC(CNC(=O)Cn3c4ccccc4c4cnn(C)c(=O)c43)C2)cc1 (centres undefined) | 21.3
NCC(=O)N1C[C@H](NC(=O)c2ccccc2)C[C@H]1C(=O)O | 25.8
COc1cc(NC(=O)Nc2ccc(-c3nc(-c4ccccc4)co3)cc2)cc(OC)c1OC | -87.7*
Cc1nc(CN2CCO[C@@H]3CN(CC(=O)N(C)C)C[C@@H]32)cs1 | -68.4
CCN(CC)CCCNC(=O)c1cc2c(c3ccccc3n2CC2CC2)n1C | -77.5*
O=C(O)c1cc(=O)cc2n1CCNC2=O | -13.2
Cc1cc(C)c2c(CC(=O)N3CCC[C@]4(CCC(=O)N4)[C@H]3c3ccc(F)cc3)coc2c1 | 0.4
COC(=O)[C@@H]1C[C@@H](N(C)C)CN1S(=O)(=O)c1ccccc1OC | -12.9
CC(C)OC(=O)c1cc2c(ccn2-c2ccc(F)cc2)n1CC(=O)Nc1ccccc1 | i
Cc1ccccc1NC(=O)N1CCC[C@@]2(C(=O)N(C)C)CN(c3ccccn3)C[C@H]2C1 | -18.5
CC(C)n1cc(CN2C[C@@H](c3cccnc3)[C@@]3(CCCC(=O)N3)C2)c2ccccc21 | 17.1
COc1cccc(CNC(=O)Cn2ncc3c(N4CCN(c5ccccn5)CC4)ncnc32)c1 | 32.9
Oc1cc2c(cc1-n1cnnc1)CCCC2 | -35.6
CS(=O)(=O)CCNC(=O)CSCc1ccccc1Cl | -7.3
SMILES | Tg IFNy HTS
Cn1c(=O)c2[nH]cnc2n(C)c1=O | 111.7
CN(C)CCNC(=O)c1cc2c(s1)CCN2C(=O)C1CC1 | 2.4
Cc1csc2ncnc(-c3cccc4[nH]ccc34)c12 | -74.1*
CC/C=C/CC(=O)Nc1cccc(NC(=O)Cc2ccccc2)c1 | -11.7
CCOC(=O)C1(CCc2ccccc2)CCN(C(=O)c2ccc(C#CC(C)(C)O)cc2)CC1 | -25.3
COCCOC(=O)C1=C(C)NC(C)=C(C(=O)OC(C)C)C1c1cccc([N+](=O)[O-])c1 (centres undefined) | 6.9
Cc1ccc(NC(=O)c2c(O)c3cccnc3[nH]c2=O)cc1 | 58.7
